Among all 52,000 compounds or so, about 4,300 (8.3%) were called active. The entries come from a sample that favours actives as a whole. A number with no mark means an inactive call. Rule as the data show it: active = survival mostly below about 52% (no sharp cut-off); inactive = mostly above about 56%.
tested on: DeltatarO mutant; assay: growth inhibition of S. aureus wild type versus tarO mutant, primary screen, teichoic acid synthesis inhibitors, RN4220, OD600 (AID 463173); conditions: OD600, 18 h, active compounds read low, screened at 18.75 µg/mL (by protocol)

Compound	survival
CCn1c(C(=O)NCCc2ccc(S(N)(=O)=O)cc2)cc2sc(Cl)cc21	71%
COc1ccc2oc(=O)c(C(=O)Nc3cccc(C(=O)O)c3)cc2c1	50% (active)
O=C(CSc1nc2c([nH]c3ccccc32)c(=O)n1-c1ccc(Cl)cc1)N1CCCCCC1	76%
CCN(CCN(C)C)C(=O)Cn1ncc2c([nH]c3ccc(C)cc32)c1=O	88%
CCC(Sc1nccn1C)C(=O)Nc1cc(C)on1 (centres undefined)	90%
Cc1c(Cl)cccc1-c1ccc(/C=C(\C#N)c2nc3ccccc3[nH]2)o1	13% (active)
CCSc1nc(-c2cccc(Cl)c2)nc2c1Cc1c(CO)cnc(C)c1O2	116%
Cc1cccc(S(=O)Cc2ccc(C(=O)NC3CCCCCC3)o2)c1 (centres undefined)	81%
CCOC(=O)CNC(=O)N1[C@H](c2cccs2)[C@@H](C)C(=O)[C@@H](C)[C@@H]1c1cccs1	55% (active)
CC(C)c1ccc(Cc2cn3cc(-c4cc5ccccc5oc4=O)nc3s2)cc1	56%
CCCN1CCN(CCCNC(=O)c2ccc3c(c2)sc2nc(-c4ccc(C)cc4)cn23)CC1	18% (active)
CCc1cc(CC)c(/C=N/NC(N)=O)c(CC)c1/C=N/NC(N)=O	94%
CCN(CC)C(=O)Cn1c(=O)n(-c2ccc(Cl)cc2)c(=O)c2c3c(sc21)CCCCC3	89%
COC(=O)c1cc(NC(=O)Cn2nc(-c3ccc(C)c(C)c3)ccc2=O)cc(C(=O)OC)c1	65%
CCCCN(CC)CCCNC(=O)c1cc2c(-c3ccc(OC)c(OC)c3)nn(C)c2s1	140%
Cn1c(=O)oc2cc(S(=O)(=O)N3CCC(C(=O)N4CCN(c5ccc(Cl)cc5)CC4)CC3)ccc21	56%
O=C1N(c2ccccc2)C(=O)N(c2ccccc2)C2c3ccccc3C=CN12 (centres undefined)	100%
COc1ccc(C(=O)N(Cc2ccc(C(C)C)cc2)C2CCS(=O)(=O)C2)cc1 (centres undefined)	62%
COc1ccc(-c2[nH]c3c(c2-c2c(-n4cccc4)n(C)c(=O)[nH]c2=O)c(=O)[nH]c(=O)n3C)cc1F	63%
CCN(C(=O)Cn1ncc2c(=O)oc3ccccc3c21)c1ccccc1F	118%
CC1CCC(NC(=O)c2ccc(CSc3nc4ccncc4n3Cc3ccc(F)cc3)cc2)CC1 (centres undefined)	59%
COc1ccc(NC(=O)CCCSc2nc(-c3ccco3)cc(C(F)(F)F)n2)cc1	55%
Clc1cccc(-n2ncc3c(N4CCN(Cc5ccccc5)CC4)ncnc32)c1	25% (active)
Cc1ccccc1NS(=O)(=O)c1nnc(NC(=O)c2ccc(Cl)cc2)s1	41% (active)

Compound	survival
Cc1ccc(N2CCN(c3c(CN4CCCC4)c(=O)oc4ccccc34)CC2)c(C)c1	67%
Cc1cc2oc3c(c(=O)c2cc1C)C1(C(=O)N(C)c2ccccc21)N(CCO)C3=O (centres undefined)	55%
Cc1ccc2oc(-c3ccc(C)c(NC(=O)c4ccc5c(c4)OCCO5)c3)nc2c1	48%
CCOC(=O)c1c(C)[nH]c(C)c1S(=O)(=O)N1CCCC(C(=O)Nc2cc(C)ccc2C)C1 (centres undefined)	83%
Cc1ccc(-n2ncc3c(NC4CCCCCC4)ncnc32)cc1Cl	66%
CC(=O)c1ccc(NC(=O)c2noc3c2CSc2ccccc2-3)cc1	54%
Cc1ccc2oc(-c3cccc(NC(=O)Cc4ccc(Cl)cc4)c3)nc2c1	72%
CCN1CCN(C(=O)Cn2ncc3c4ccccc4n(Cc4ccccc4F)c3c2=O)CC1	95%
O=C(NCCC1=CCCCC1)C1CCN(C(=O)N2CCOc3ccc(Cl)cc32)CC1	47% (active)
CCc1nnc(NC(=O)C(=O)c2cc(C)n(-c3ccccc3)c2C)s1	77%
Cc1cc2oc(C(=O)N(Cc3ccc(Cl)cc3)Cc3ccco3)c(C)c2cc1Cl	64%
Cc1nc(N2CCCC2)c2c(C(=O)Nc3cccc(Cl)c3)c(C)oc2n1	20% (active)
COc1ccc(CCNC(=O)NCc2noc3ccccc23)c(OC)c1	62%
O=S1(=O)CCC(NCc2ccccc2)C1 (centres undefined)	89%
COc1ccc(C(=O)Nc2nnc(S(=O)(=O)N3CCN(c4ccc(C)cc4)CC3)s2)cc1	48% (active)
Cc1ccc(Cn2c(=O)n(-c3ccc(C)cc3)c(=O)c3c2c2cc(C)ccc2n3C)cc1	52% (active)
COc1cccc(CNC(=O)Cn2c(SCC(=O)Nc3ccc(F)cc3)nc3ccccc32)c1	8% (active)
CCCN(CCC)C(=O)c1nn(C)c2c1CSc1ccc(C)cc1-2	92%
CCc1ccc(NC(=O)CSc2nc(C)c(C(=O)Nc3ccc(Cl)cc3)c(-c3ccc(OC)cc3)c2C#N)cc1	92%
COc1ccccc1Cc1nc2ccccc2nc1SCC(=O)Nc1cc(Cl)ccc1OC	73%
CCCN(C(=O)c1cc2c(s1)-c1ccccc1SC2)c1ccccc1F	1% (active)
Cc1cc(C)cc(NC(=O)N2CCN(C(=O)c3nsc4ccccc34)CC2)c1	88%
Cc1noc(-c2ccc(N(C)Cc3ccccc3)c([N+](=O)[O-])c2)n1	75%
COc1cccc2cc(-c3nc4ccc(C)cc4[nH]3)c(=O)oc12	98%

Compound	survival
COc1ccc(S(=O)(=O)Nc2ccc(-c3cn4ccsc4n3)cc2)cc1C	128%
CC(C)(C)OC(=O)N1CCC(c2c(C(=O)N3CCOCC3)cnn2-c2ccccc2Cl)CC1	78%
Cc1ccc(NC(=O)CCN2C(=O)c3ccccc3Sc3ncccc32)c(Cl)c1	74%
CC(=O)Nc1ccc(-c2cn(CC(=O)NN)cn2)cc1	111%
CC(C)Sc1ncc(Cl)c(C(=O)N(Cc2ccc(F)cc2)C2CCS(=O)(=O)C2)n1 (centres undefined)	76%
Clc1ccccc1CNc1nc2ccccc2c2nc(-c3ccccc3)nn12	108%
COc1cccc(N2C(=O)CSC23C(=O)N(Cc2ccccc2F)c2ccccc23)c1 (centres undefined)	67%
CC(=O)Nc1nonc1-c1nnc(SCC(=O)Nc2ccc(C)cc2)n1-c1ccccc1	53%
CCN(CC)c1cc(C)c2cc(NC(=O)/C=C/c3ccccc3Cl)ccc2n1	53%
COc1cccc(CSc2nnc(-c3ccc(F)cc3)o2)c1	90%
Cc1ccc2c(=O)cc(C(=O)Nc3nc4ccc(Cl)cc4s3)oc2c1	25% (active)
COc1ccc(-c2cc(NCc3ccc(F)cc3)n3cnnc3n2)cc1	61%
O=C(Cn1c(SCC(=O)Nc2ccc(F)cc2)nc2ccccc21)NCc1ccc(F)cc1	91%
Cc1ccc(-c2noc(-c3ccccc3OCC(=O)Nc3ccccc3[N+](=O)[O-])n2)cc1	60%
CC(=O)N(Cc1cccnc1)c1nc2c(F)cc(F)cc2s1	89%
Cc1cccc(N(C)S(=O)(=O)c2cc3[nH]c(=O)c(=O)[nH]c3cc2C)c1	88%
N#Cc1ccccc1Cn1c(=O)n(-c2ccc(F)c(Cl)c2)c(=O)c2sccc21	112%
C=C(C)Cn1c(SCC(=O)Nc2cccc(Cl)c2)nc2sc3c(c2c1=O)CCCC3	126%
CCC(C(=O)Nc1ccc(C(=O)OC)cc1)n1nc(-c2ccc(C)c(C)c2)ccc1=O (centres undefined)	86%
COc1cccc(CNC(=O)CCn2c(=O)c3cccn3c3cccnc32)c1OC	98%
CCOC(=O)c1c(NC(=O)c2ccc(OCC)c(Br)c2)sc2c1CCCC2	74%
CCc1cc2c(cc(C(=O)OC)n2Cc2nc(-c3ccc(C)cc3)oc2C)s1	26% (active)
CC(C)(C)c1ccc(-c2nc(NC(=O)CSc3ncnc4sc5c(c34)CCCC5)ns2)cc1	57% (active)
CC(=O)c1ccc(NC(=O)COc2ccccc2-c2nc(-c3ccccc3)no2)cc1	48%

Compound	survival
CCc1ccc(NC(=O)Cn2ccn(-c3ccc(OC)cc3)c(=O)c2=O)cc1	67%
CCOC(=O)c1sc(NC(=O)C2c3ccccc3Oc3ccccc32)c(C(=O)OCC)c1C	124%
COc1ccccc1N1CCN(C(=O)CCn2cnc3onc(-c4ccc(F)cc4)c3c2=O)CC1	66%
CC(C)CCn1c(=O)c2sccc2n2c(CCCC(=O)NC(C)C)nnc12	96%
CC(c1ccccc1F)n1cc(C(=O)NCCCn2ccnc2)nn1 (centres undefined)	96%
Cc1ccc(C)c(N2CCN(C(=O)CCS(=O)(=O)c3ccc4c(c3)CC(=O)N4C)CC2)c1	89%
CCCCN(C)C(=O)Cn1cnc2sc(C)c(S(=O)(=O)N3CCN(c4ccccc4OC)CC3)c2c1=O	70%
CC1CCCN(C(=O)c2cc3c(Cl)nc4ccccc4c3s2)C1 (centres undefined)	-5% (active)
CN(C)c1ccc(CNC(=O)c2cc3cc(S(=O)(=O)N4CCCCC4)ccc3n2C)cc1	8% (active)
CCOc1ccc(N(C(=O)c2ccc(Cl)cc2)S(=O)(=O)c2ccc3c(c2)n(C)c(=O)n3C)cc1	37% (active)
COc1cc(OC)cc(C(=O)Nc2cc(-c3nc4ccccc4s3)ccc2OC)c1	42% (active)
O=C(NCCc1ccccc1)c1cc(-c2ccc(Cl)c(Cl)c2)on1	57%
CCOc1ccc(NC(=O)CC2C(=O)OCCN2CC)cc1 (centres undefined)	56%
O=C(NC1CCCCC1)NC1CCN(Cc2nnnn2Cc2ccc3c(c2)OCO3)CC1	88%
CCC(CC)C(=O)Nc1cc(-c2nc3cccnc3s2)ccc1C	57% (active)
CCn1cc(S(=O)(=O)c2ccc(OC)cc2)c(=O)c2cc(F)c(N3CCC(C)CC3)cc21	83%
CCc1ccccc1N1CC(c2nc3ccccc3n2CCCCOc2ccccc2OC)CC1=O (centres undefined)	80%
Cc1cccn2c(=O)c(C(=O)N3CCN(c4ccccc4)CC3)cnc12	49%
COc1ccccc1C(=O)Nc1nc2nc(C)c(Cc3ccccc3)c(=O)n2[nH]1	111%
Cc1cccc(NC(=O)C2CCCN(c3nc4ccccc4s3)C2)c1C (centres undefined)	83%
Cc1ccc(Cn2c(=O)n(-c3ccc(C)c(C)c3)c(=O)c3c(C)c(C)sc32)cc1	71%
COc1cc(OC)cc(C(=O)Nc2cc3c(cc2N2CCCCC2)n(C)c(=O)n3C)c1	83%

— PubChem BioAssay AID463173 (ICCB-Longwood Screening Facility, Harvard Medical School, 2010)
